The results in this text go back to publication PMC7862700, “An all-to-all approach to the identification of sequence-specific readers for epigenetic DNA modifications on cytosine”.

Assay in all cases: DAPPL (digital affinity profiling via proximity ligation, sequencing); 10 mM Tris-HCl pH 7.5, 50 mM NaCl, 1 mM DTT, 4% glycerol, room temperature, 30 min; GST-TFs on glutathione beads, 16-mer random dsDNA library, 0.1% formaldehyde crosslink after washing; high values mean tight binding
Holding throughout (settings): protein: recombinant; tags: N-terminal GST; dsDNA, one strand shown

In one experiment the target is T1, FLI1 (Homo sapiens, UniProt Q01543 1-452).
T1 sequence: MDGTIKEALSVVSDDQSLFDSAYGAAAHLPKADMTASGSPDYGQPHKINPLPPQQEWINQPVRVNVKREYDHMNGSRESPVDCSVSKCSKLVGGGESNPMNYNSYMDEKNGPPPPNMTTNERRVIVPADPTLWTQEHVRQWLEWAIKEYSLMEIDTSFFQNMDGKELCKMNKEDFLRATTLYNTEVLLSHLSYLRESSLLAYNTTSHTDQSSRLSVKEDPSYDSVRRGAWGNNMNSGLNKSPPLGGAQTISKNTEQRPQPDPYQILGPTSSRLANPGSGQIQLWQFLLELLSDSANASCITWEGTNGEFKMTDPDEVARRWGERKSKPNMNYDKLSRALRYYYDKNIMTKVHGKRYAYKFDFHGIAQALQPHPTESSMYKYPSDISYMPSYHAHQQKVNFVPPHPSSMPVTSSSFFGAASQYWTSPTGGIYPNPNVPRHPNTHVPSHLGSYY
The method, boiled down: (§1)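 Binding signal is each hexamer's read frequency for a factor divided by its frequency in the tag-only sample. The factors were GST-fused human transcription factors from yeast, captured on glutathione beads, DNA-barcoded and pooled with that sample. Pools were incubated with 200 nmole of a random double-stranded 16-mer DNA library in Tris/NaCl/DTT/glycerol buffer at room temperature for 30 min, then washed, crosslinked with 0.1% formaldehyde, proximity-ligated with BsaI/T4 ligase (1 h, 37 °C), PCR-amplified and sequenced on an Illumina NextSeq500.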

In another experiment the target is T2, ELK1 (Homo sapiens, UniProt P19419 1-428).
T2 sequence: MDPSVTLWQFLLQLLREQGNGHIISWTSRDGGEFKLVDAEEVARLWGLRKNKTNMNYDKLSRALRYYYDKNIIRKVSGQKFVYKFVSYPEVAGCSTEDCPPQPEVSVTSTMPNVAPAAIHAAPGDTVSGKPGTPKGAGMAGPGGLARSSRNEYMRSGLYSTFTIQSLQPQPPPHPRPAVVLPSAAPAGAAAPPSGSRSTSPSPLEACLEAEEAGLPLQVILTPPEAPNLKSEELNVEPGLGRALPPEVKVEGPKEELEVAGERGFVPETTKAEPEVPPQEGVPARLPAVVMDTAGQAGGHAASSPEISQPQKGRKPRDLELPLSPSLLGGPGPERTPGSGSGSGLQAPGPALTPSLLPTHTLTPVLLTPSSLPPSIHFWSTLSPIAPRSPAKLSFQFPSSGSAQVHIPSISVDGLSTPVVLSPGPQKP
The essentials: as §1

The target in a further experiment is T3, GABPA (Homo sapiens, UniProt Q06546 1-454).
T3 sequence: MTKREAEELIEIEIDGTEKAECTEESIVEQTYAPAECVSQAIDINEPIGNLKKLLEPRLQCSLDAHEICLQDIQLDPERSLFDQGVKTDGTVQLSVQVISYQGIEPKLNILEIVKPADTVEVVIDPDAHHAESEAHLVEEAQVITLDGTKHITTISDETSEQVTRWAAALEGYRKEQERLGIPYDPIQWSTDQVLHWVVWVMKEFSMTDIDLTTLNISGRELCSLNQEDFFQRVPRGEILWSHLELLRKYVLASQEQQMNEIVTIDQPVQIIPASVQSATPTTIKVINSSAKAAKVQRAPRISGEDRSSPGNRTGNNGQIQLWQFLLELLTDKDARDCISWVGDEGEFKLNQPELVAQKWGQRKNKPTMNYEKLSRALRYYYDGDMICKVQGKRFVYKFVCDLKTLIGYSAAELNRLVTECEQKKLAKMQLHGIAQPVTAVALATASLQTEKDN
The method, boiled down:
as §1

Another experiment addresses T4, ERG (Homo sapiens, UniProt P11308 1-479).
T4 sequence: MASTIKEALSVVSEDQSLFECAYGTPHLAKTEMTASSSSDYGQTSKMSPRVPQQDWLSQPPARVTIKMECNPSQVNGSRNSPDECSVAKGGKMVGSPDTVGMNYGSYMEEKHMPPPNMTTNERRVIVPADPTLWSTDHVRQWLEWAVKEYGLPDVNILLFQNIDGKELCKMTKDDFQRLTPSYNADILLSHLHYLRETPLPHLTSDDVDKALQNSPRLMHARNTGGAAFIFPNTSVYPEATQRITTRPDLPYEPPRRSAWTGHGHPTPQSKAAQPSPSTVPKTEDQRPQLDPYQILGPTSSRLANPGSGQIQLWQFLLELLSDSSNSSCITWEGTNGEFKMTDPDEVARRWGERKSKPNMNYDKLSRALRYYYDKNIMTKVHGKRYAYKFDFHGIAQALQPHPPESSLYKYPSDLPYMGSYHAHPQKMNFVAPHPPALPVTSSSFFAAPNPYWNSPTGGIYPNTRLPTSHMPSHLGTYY
The method, boiled down:
as §1

The next experiment has as its target ELF1 (Homo sapiens, UniProt P32519 1-619). The method, boiled down:
as §1

For the next experiment, the target named is T5, EHF (Homo sapiens, UniProt Q9NZC4 1-300).
T5 sequence: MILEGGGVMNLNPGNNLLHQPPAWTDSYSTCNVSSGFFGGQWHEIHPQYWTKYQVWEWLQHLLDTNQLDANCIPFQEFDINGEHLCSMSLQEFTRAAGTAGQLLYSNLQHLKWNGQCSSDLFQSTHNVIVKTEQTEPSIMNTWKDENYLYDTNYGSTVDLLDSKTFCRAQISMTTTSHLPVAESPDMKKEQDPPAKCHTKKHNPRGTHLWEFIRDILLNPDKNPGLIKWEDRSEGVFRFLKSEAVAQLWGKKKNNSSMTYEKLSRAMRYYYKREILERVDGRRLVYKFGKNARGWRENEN
The essentials:
as §1

A further experiment has as its target SPI1 (Homo sapiens, UniProt P17947 1-270). The method, boiled down:
as §1

The target in the next experiment is SPIB (Homo sapiens, UniProt Q01892 1-262). The essentials: as §1
A further experiment concerns the target T6, ELK3 (Homo sapiens, UniProt P41970 1-407).
T6 sequence: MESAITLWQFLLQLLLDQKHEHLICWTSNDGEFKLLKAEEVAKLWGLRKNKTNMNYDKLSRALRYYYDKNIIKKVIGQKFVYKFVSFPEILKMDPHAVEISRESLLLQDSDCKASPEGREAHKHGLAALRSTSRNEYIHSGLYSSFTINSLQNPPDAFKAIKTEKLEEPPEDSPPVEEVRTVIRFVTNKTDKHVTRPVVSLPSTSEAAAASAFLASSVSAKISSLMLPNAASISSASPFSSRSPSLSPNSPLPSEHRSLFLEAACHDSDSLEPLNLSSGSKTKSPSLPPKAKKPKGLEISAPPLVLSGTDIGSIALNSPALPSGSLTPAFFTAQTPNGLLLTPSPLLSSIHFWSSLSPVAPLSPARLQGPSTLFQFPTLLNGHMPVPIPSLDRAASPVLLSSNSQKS
The essentials: as §1

Another experiment addresses T7, FEV (Homo sapiens, UniProt Q99581 1-238).
T7 sequence: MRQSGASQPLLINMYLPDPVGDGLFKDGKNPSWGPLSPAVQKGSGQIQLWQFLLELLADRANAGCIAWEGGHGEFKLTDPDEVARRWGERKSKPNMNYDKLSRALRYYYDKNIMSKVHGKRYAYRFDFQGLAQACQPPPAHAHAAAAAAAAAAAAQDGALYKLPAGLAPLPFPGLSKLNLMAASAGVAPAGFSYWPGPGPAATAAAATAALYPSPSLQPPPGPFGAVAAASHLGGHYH
The method, boiled down:
as §1

The target of a further experiment is ETV5 (Homo sapiens, UniProt P41161 1-510). The essentials: as §1
The target of another experiment is T8, SPIC (Homo sapiens, UniProt Q8N5J4 1-248).
T8 sequence: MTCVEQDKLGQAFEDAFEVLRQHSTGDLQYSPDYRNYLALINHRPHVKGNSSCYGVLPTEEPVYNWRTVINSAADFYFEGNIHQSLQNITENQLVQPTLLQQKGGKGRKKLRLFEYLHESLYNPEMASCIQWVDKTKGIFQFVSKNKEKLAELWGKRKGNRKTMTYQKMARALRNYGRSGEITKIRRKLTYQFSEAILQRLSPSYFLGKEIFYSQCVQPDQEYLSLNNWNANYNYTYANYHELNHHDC
The essentials: as §1

In the next experiment the target is ELF4 (Homo sapiens, UniProt Q99607 1-663). The method, boiled down:
as §1

The target in a further experiment is T9, ELK4 (Homo sapiens, UniProt P28324-2 1-405).
T9 sequence: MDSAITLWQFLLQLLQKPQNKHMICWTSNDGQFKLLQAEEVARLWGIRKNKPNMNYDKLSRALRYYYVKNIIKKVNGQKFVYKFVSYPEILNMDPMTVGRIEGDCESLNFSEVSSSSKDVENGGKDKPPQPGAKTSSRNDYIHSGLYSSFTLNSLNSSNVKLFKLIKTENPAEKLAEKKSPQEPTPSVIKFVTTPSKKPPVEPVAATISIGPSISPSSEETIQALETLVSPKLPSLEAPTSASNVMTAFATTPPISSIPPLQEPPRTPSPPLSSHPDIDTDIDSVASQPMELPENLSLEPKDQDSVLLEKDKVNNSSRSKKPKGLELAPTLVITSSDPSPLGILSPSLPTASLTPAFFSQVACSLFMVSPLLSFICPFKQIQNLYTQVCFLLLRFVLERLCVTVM
The method, boiled down: as §1

In another experiment the target is T10, ETV2 (Homo sapiens, UniProt O00321 1-342).
T10 sequence: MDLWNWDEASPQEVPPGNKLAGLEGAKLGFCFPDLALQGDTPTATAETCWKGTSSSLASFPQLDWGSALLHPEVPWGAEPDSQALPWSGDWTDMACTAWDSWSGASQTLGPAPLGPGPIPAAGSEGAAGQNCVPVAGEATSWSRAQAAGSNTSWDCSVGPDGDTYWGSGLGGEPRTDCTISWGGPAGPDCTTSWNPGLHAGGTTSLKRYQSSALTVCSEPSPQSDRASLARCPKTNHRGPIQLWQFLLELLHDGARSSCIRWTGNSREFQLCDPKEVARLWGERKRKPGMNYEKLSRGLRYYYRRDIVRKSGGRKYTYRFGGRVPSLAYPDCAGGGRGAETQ
The essentials:
as §1

Another experiment concerns the target T11, ELF3 (Homo sapiens, UniProt P78545 1-371).
T11 sequence: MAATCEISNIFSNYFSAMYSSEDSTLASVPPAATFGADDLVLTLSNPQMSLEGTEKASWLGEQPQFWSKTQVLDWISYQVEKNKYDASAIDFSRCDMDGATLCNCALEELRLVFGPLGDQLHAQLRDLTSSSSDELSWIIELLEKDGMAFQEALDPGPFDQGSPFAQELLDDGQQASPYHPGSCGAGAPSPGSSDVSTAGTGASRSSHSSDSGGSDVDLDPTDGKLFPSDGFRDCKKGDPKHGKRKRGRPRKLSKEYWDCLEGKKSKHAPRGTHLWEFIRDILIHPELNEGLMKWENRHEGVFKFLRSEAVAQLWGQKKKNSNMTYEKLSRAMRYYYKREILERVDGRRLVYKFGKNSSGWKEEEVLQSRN
The method, boiled down:
as §1

A further experiment deals with CRX (Homo sapiens, UniProt O43186 1-299). The essentials:
as §1

Another experiment has as its target ETV1 (Homo sapiens, UniProt P50549 1-477). The method, boiled down:
as §1

ELF1, sequence (P32519 whole entry): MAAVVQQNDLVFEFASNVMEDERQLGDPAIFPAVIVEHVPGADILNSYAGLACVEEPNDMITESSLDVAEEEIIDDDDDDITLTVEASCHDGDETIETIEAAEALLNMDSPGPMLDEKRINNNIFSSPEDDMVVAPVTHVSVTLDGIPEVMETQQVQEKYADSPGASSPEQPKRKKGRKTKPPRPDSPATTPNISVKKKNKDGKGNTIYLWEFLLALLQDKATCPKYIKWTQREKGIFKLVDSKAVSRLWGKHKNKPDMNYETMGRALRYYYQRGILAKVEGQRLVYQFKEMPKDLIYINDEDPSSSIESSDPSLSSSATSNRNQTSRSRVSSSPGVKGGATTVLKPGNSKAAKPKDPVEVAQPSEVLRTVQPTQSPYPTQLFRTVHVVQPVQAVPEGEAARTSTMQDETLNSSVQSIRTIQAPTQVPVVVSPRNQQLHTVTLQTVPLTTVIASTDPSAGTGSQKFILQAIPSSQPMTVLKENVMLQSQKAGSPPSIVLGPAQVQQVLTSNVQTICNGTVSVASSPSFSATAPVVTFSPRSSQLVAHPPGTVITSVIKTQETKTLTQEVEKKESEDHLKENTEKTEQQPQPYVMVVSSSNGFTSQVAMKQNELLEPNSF
ETV1, sequence (P50549 whole entry): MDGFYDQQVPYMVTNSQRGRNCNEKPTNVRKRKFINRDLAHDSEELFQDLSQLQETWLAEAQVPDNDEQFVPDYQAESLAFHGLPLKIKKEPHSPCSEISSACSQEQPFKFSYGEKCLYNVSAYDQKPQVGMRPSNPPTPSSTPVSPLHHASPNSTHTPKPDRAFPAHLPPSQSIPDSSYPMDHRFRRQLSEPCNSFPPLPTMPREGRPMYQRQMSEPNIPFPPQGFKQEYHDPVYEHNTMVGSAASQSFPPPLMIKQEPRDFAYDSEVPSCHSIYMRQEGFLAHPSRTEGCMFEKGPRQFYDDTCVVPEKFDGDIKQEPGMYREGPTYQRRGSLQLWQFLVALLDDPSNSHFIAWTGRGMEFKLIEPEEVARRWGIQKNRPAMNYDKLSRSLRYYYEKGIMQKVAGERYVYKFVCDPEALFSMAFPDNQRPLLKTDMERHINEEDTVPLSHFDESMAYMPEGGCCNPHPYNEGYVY
ETV5, sequence (P41161 whole entry): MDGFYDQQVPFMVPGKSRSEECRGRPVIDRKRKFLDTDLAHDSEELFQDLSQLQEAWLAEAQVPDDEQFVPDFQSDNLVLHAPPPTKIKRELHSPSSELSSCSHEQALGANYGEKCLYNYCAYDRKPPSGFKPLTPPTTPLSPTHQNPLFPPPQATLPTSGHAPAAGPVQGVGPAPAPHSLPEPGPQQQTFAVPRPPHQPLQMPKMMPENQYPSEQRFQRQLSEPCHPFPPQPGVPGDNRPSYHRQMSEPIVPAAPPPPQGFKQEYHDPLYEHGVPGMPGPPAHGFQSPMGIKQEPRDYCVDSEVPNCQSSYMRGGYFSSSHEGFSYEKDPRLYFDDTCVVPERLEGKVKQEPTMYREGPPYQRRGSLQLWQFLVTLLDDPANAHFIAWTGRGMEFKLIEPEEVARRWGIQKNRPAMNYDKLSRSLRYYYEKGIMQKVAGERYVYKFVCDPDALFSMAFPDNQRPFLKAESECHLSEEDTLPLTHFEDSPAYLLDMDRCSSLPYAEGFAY
ELF4, sequence (Q99607 whole entry): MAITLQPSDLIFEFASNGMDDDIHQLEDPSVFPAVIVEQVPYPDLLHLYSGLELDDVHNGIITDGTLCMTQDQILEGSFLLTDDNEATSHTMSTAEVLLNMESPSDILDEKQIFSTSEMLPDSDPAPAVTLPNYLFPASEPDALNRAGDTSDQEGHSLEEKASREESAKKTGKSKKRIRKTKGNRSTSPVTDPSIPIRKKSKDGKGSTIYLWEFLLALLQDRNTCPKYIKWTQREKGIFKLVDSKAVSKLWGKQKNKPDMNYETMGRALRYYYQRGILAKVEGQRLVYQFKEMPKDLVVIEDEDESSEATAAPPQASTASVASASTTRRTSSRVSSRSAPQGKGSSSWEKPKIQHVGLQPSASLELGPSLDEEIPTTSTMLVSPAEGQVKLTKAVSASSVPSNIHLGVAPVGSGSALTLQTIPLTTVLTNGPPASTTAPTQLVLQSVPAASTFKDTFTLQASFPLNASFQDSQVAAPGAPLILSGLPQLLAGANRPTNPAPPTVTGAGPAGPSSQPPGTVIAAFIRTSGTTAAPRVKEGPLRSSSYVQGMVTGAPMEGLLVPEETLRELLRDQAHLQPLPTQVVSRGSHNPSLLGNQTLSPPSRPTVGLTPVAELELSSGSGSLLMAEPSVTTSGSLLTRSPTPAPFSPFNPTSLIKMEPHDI
SPIB, sequence (Q01892 whole entry): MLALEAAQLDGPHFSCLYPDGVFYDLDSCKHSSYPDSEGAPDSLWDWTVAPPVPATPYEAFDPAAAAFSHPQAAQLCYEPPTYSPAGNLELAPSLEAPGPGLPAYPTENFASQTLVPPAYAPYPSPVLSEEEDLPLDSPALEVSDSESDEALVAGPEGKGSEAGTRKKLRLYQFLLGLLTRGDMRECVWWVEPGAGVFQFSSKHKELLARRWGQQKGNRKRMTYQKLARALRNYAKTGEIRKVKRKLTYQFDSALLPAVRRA
CRX, sequence (O43186 whole entry): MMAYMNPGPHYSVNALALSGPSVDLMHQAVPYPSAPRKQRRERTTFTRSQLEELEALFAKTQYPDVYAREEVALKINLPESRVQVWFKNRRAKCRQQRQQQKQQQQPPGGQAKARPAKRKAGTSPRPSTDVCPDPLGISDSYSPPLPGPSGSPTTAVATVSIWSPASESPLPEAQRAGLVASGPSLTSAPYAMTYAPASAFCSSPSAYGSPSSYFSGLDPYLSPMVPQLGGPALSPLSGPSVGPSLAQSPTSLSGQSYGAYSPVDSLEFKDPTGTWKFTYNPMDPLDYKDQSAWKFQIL

With TTGGGC, the binding signal was 1.03 fold enrichment (6-mer frequency, TF over GST control) with FLI1; 1.07 fold enrichment (6-mer frequency, TF over GST control) with ELK1; 1.01 fold enrichment (6-mer frequency, TF over GST control) with GABPA; 1.07 fold enrichment (6-mer frequency, TF over GST control) with ERG; 1.03 fold enrichment (6-mer frequency, TF over GST control) with ELF1; 1.1 fold enrichment (6-mer frequency, TF over GST control) with EHF. Besides, the binding signal with SPI1 was 1.2 fold enrichment (6-mer frequency, TF over GST control); in the experiment with SPIB, 1.1 fold enrichment (6-mer frequency, TF over GST control); with ELK3 it was 1.21 fold enrichment (6-mer frequency, TF over GST control); in the experiment with FEV, 1.13 fold enrichment (6-mer frequency, TF over GST control); with ETV5, 1.12 fold enrichment (6-mer frequency, TF over GST control); with SPIC, 1.07 fold enrichment (6-mer frequency, TF over GST control). The binding signal is 1.1 fold enrichment (6-mer frequency, TF over GST control) in the experiment with ELF4; 1.05 fold enrichment (6-mer frequency, TF over GST control) with ELK4; 1.15 fold enrichment (6-mer frequency, TF over GST control) with ETV2; 1.18 fold enrichment (6-mer frequency, TF over GST control) with ELF3; 1.03 fold enrichment (6-mer frequency, TF over GST control) with CRX; 1.13 fold enrichment (6-mer frequency, TF over GST control) with ETV1.
Consider GCACGC, for which the binding signal with FLI1 is 1.03 fold enrichment (6-mer frequency, TF over GST control); with ELK1, 1.09 fold enrichment (6-mer frequency, TF over GST control); with GABPA, 1.14 fold enrichment (6-mer frequency, TF over GST control); with ERG, 1.03 fold enrichment (6-mer frequency, TF over GST control); in the experiment with ELF1 it was 1.15 fold enrichment (6-mer frequency, TF over GST control); with EHF it was 1.15 fold enrichment (6-mer frequency, TF over GST control). Moreover, the binding signal with SPI1 is 1.12 fold enrichment (6-mer frequency, TF over GST control); with SPIB it was 1.19 fold enrichment (6-mer frequency, TF over GST control); in the experiment with ELK3, 1.09 fold enrichment (6-mer frequency, TF over GST control); in the experiment with FEV, 1.08 fold enrichment (6-mer frequency, TF over GST control); in the experiment with ETV5, 1.04 fold enrichment (6-mer frequency, TF over GST control); with SPIC, 1.06 fold enrichment (6-mer frequency, TF over GST control). For the same sequence, the binding signal is 1.11 fold enrichment (6-mer frequency, TF over GST control) in the experiment with ELF4; 1.05 fold enrichment (6-mer frequency, TF over GST control) with ELK4; 1.18 fold enrichment (6-mer frequency, TF over GST control) with ETV2; 1.13 fold enrichment (6-mer frequency, TF over GST control) in the experiment with ELF3; 1.16 fold enrichment (6-mer frequency, TF over GST control) with ETV1.
